# Whole data set: some 2,300 compounds, median “plate-normalized OD600 growth (mean of duplicates)” near 0.29, cut for the lowest 2% near 0.22. The sample holds the lowest values, similar compounds and a random draw of the others, so the mix is not that of the screen.
# System: Escherichia coli BW25113
# Experiment: plate-normalized OD600 growth (mean of duplicates) (OD600 (normalized)); higher = more growth (less inhibition)
# Settings: 10 µM
# Description: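 E. coli BW25113 in LB (100 µl, 96-well, no shaking) was exposed to 10 µM of each compound from a ~30,000-member library and grown at 37°C for 24 h or 15°C for 48 h, in duplicate. Growth was read as OD600 and the duplicate ODs were normalized across screening plates to correct plate-to-plate variation. Hits were >3σ below the mean OD600 at 15°C and <2σ below the mean at 37°C.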
Compound,"plate-normalized OD600 growth (temperature: 15°C, 48 h)","plate-normalized OD600 growth (temperature: 37°C, 24 h)"
CCc1ccc(NC(=O)CSc2nnc3n(N)cnn23)cc1,0.238,0.609
C=CCn1c(C(O)c2ccccc2)n[nH]c1=S (stereo not given),0.247,0.613
O=C(CNC(=O)C(c1ccccc1)c1ccccc1)N/N=C/c1cc(Br)ccc1O,0.237,0.617
O=[N+]([O-])c1ccc(-c2ncn[nH]2)cc1,0.209,0.607
Cc1cc(N2CCCC2)ccc1/C=N/n1cnnc1,0.259,0.687
CCc1nc(N)c(C#N)c(-c2ccccc2)c1C,0.239,0.61
COc1ccc(/C=N/Nc2nnnn2-c2cccc3ccccc23)cc1OC,0.253,0.627
O=C(Nc1ccccc1C(=O)NC1CCCCNC1=O)c1cccs1 (stereo not given),0.253,0.638
NNC(=O)c1cnn(-c2ccc(Cl)cc2)c1C(F)(F)F,0.253,0.627
COc1cc(OC)c(C2C(C#N)=C(N)Oc3n[nH]c(-c4cccnc4)c32)cc1OC (stereo not given),0.244,0.612
Clc1cccc(Cl)c1/C=N/Nc1nncc(-c2ccccc2)n1,0.186,0.641
N/C(=N\OC(=O)c1ccno1)c1ccc(C(F)(F)F)cc1,0.253,0.612
C=CCn1c(Sc2ncc([N+](=O)[O-])s2)n[nH]c1=O,0.181,0.588
CC(C(=O)O)C(=O)c1cc(Cl)c(Cl)cc1Cl (stereo not given),0.215,0.63
COc1cccc(C2C3=C(CC(C)(C)CC3=O)OC(N)=C2[N+](=O)[O-])c1 (stereo not given),0.246,0.619
Cc1cccc(C2(c3cccc(C)c3)CC2C(=O)Nc2ccc(C#N)cc2)c1 (stereo not given),0.232,0.597
CN(C)N=Nc1ccc(S(=O)(=O)NC(=O)Cc2ccccc2)cc1,0.24,0.612
Cc1noc(N)c1C(N)=S,0.247,0.612

Compound,"plate-normalized OD600 growth (temperature: 15°C, 48 h)","plate-normalized OD600 growth (temperature: 37°C, 24 h)"
COc1ccc(/C=N/NC(=O)COc2ccc(Cl)cc2)cc1I,0.257,0.62
O=C(O)c1oc(C(=O)O)c(OCc2ccccc2)c1OCc1ccccc1,0.263,0.637
CC1COCCN1c1cc(N2CCCCC2C(F)(F)F)[nH]c(=O)c1 (stereo not given),0.265,0.635
CC(=O)Nc1ccc(NC(=O)CSc2nnc(NS(C)(=O)=O)s2)cc1,0.252,0.63
Clc1cccc(CN2CCN(Cc3ccco3)CC2)c1,0.237,0.636
Cc1c(NC(=O)c2ccc(N)cc2)c(=O)n(-c2ccccc2)n1C,0.248,0.629
O=C(CSc1nc2ccccc2s1)Nc1cccn2cc(-c3ccccc3)nc12,0.263,0.614
O=[N+]([O-])c1ccc(OCCCOc2ccc([N+](=O)[O-])cc2)cc1,0.238,0.596
Cc1cc(=O)n2c(-c3ccc(Cl)cc3)csc2n1,0.239,0.607
COc1ccc2[nH]c(C)c(CCNS(=O)(=O)c3cc(Cl)ccc3Cl)c2c1,0.249,0.606
O=C(N/N=C/c1ccc(OC(=O)c2cccc(F)c2)cc1)C1=NNC(c2ccccc2)(c2ccccc2)C1,0.267,0.624
CC(=O)C1=C(Nc2ccc(C)cc2)CC(C)(O)C(C(C)=O)C1c1ccc(F)cc1 (stereo not given),0.208,0.598
Cc1cc(C)c(C(=O)CSc2nc3ccccc3[nH]2)c(C)c1,0.213,0.626
O=C1/C(=C\c2ccccc2)N=C(c2ccccc2)N1CNc1nccs1,0.254,0.585
CCCCCCCCNC(=O)C(=O)Nc1cccc(F)c1,0.244,0.564
CSc1nc2sc(C)c(C)c2c(=O)n1-c1ccccc1,0.219,0.653
O=C1NC(=O)c2cc(-c3ccc([N+](=O)[O-])cc3)ccc21,0.241,0.631

# From the supplement of paper PMC4371806
